Results as given in PubChem BioAssay (Tox21).
Results filed as inconclusive are left out. Entries that show only a call come without a potency. Values without a mark were called inactive. Calls of active or inactive are those of the source. Unless noted, calls follow the shape of the dose curve; as a rule, active = well fitted curve in the direction sought with a large enough effect in the repeat runs; inconclusive = weak or mixed curves; inactive = no such curve, though single readings can be large; an effect the other way counts as inactive or inconclusive.

Tests used:
[1] = qHTS assay to identify aromatase inhibitors - cell viability counter screen (AID 743084);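 also: cells stimulated with testosterone during compound exposure; nearly all actives have a fitted effect of over 55% in size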
[2] = molecular target: Aryl hydrocarbon receptor (Homo sapiens) (UniProt P35869); experiment: qHTS assay to identify small molecule that activate the aryl hydrocarbon receptor (AhR) signaling pathway (AID 743085);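 also: HG2L7.5c1 human HepG2 liver cells with stably integrated DRE-driven firefly reporter; series mostly up to about 70 µM; nearly all actives have a fitted effect of over 15% in size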
Chain of Aryl hydrocarbon receptor (Homo sapiens) (P35869 whole entry, looked up): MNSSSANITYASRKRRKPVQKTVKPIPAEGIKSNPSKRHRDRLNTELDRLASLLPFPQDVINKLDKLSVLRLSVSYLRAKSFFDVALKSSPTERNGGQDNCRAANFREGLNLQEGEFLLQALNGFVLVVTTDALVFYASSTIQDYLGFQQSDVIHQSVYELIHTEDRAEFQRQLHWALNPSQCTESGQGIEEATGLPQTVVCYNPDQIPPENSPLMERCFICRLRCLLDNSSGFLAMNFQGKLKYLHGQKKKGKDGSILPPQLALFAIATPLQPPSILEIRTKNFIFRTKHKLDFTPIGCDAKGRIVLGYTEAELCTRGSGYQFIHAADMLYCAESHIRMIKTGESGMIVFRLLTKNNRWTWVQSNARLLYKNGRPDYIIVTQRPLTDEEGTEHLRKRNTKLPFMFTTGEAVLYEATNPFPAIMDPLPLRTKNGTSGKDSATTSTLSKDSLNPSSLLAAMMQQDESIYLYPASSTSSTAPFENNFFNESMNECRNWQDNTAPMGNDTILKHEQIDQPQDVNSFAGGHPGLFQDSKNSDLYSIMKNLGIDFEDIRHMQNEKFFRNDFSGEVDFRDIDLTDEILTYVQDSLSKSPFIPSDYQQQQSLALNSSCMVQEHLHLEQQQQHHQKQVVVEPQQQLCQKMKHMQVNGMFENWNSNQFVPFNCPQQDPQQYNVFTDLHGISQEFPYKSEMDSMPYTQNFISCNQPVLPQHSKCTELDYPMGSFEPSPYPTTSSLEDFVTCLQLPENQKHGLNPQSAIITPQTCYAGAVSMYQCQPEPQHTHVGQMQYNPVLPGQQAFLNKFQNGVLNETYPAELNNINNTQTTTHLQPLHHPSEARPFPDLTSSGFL
Summary of the method: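 Steps: seed HepG2-AhR-luc cells; allow 5 h at 37C; pin-transfer test compound or vehicle; incubate 24 h at 37C; add viability dye (30 min, 37C) and read fluorescence; add luciferase substrate (30 min, RT) and read luminescence.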

[3] = qHTS assay to identify small molecule that activate the aryl hydrocarbon receptor (AhR) signaling pathway - cell viability counter screen (AID 743086);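 also: HepG2 liver cells carrying the AhR DRE luciferase reporter; series mostly up to about 70 µM; nearly all actives have a fitted effect of over 45% in size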
Summary of the method: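 Cytotoxicity counter screen: CellTiter-Fluor signal (30 min, 37 C) in 4000 HepG2 cells/well carrying the DRE-luciferase reporter, following 24 h compound exposure at 37 C.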

[4] = molecular target: Peroxisome proliferator-activated receptor gamma (Homo sapiens) (UniProt P37231); experiment: qHTS assay to identify small molecule agonists of the peroxisome proliferator-activated receptor gamma (PPARg) signaling pathway (AID 743094; active = well fitted activation curve with a large enough effect in the signal ratio in the repeat runs, not every such curve was filed as active; the % refers to the signal ratio; also: potency is read from the fitted curve at half-maximal effect)
Chain of Peroxisome proliferator-activated receptor gamma (Homo sapiens) (P37231 whole entry, looked up): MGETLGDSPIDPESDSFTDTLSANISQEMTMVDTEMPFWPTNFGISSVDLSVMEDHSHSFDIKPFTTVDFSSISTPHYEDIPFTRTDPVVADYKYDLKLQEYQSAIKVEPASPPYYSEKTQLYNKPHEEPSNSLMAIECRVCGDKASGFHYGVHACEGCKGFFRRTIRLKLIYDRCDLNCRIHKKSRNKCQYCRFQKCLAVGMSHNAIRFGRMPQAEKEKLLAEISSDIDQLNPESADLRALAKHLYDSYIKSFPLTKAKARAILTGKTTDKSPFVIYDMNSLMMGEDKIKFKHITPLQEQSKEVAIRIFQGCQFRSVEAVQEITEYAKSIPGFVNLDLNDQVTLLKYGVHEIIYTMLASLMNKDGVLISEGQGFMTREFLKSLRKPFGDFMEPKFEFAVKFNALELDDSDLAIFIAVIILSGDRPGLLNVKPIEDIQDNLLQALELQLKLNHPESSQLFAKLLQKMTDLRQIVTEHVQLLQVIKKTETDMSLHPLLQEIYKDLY
Summary of the method: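 HEK293H PPARg-bla cells, 5 h settle at 37C/5% CO2; compound (DMSO) 17 h, 37C; B/G FRET substrate 1 h RT; fluorescence intensity read-out. qHTS format.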

[5] = molecular target: Peroxisome proliferator-activated receptor gamma (Homo sapiens) (UniProt P37231); experiment: qHTS assay to identify small molecule antagonists of the peroxisome proliferator-activated receptor gamma (PPARg) signaling pathway (AID 743191; calls by dose curve; also: series mostly up to about 63 µM; nearly all actives have a fitted effect of over 30% in size)
Summary of the method: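 Beta-lactamase reporter under UAS control in HEK293H PPARg-bla cells; compound treatment 17 h at 37C. Read-out: fluorescence intensity after 1 h room-temperature incubation with LiveBLAzer B/G FRET substrate.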

[6] = qHTS assay to identify small molecule antagonists of the peroxisome proliferator-activated receptor gamma (PPARg) signaling pathway - cell viability counter screen (AID 743194); also: nearly all actives have a fitted effect of over 55% in size
Summary of the method: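 Viability was measured as CellTiter-Glo luminescence in GeneBLAzer PPARg UAS-bla HEK293H cells. These cells had been exposed 17 h at 37 C to compounds together with rosiglitazone at 50 nM final, with the beta-lactamase readout taken in the same wells.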

[7] = qHTS assay for small molecule agonists of the antioxidant response element (ARE) signaling pathway (AID 743202; active = well fitted activation curve with a large enough effect in the signal ratio in the repeat runs, not every such curve was filed as active; the % refers to the signal ratio)
Summary of the method: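 Beta-lactamase reporter activity, read as fluorescence intensity, reflects ARE/Nrf2 pathway induction in HepG2 cells after 16 h compound exposure at 37 C; substrate loading was 2 h at room temperature.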

[8] = qHTS assay for small molecule agonists of the antioxidant response element (ARE) signaling pathway - cell viability counter screen (AID 743203; calls by dose curve; also: nearly all actives have a fitted effect of over 55% in size)
Summary of the method: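 Luminescence read-out (CellTiter-Glo, 30 min at room temperature) measured cell viability in the same wells as the ARE beta-lactamase reporter. HepG2 ARE-bla cells were treated with compounds for 16 hrs at 37C/5% CO2.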

[9] = qHTS assay for small molecule activators of the heat shock response signaling pathway - cell viability counter screen (AID 743209); also: nearly all actives have a fitted effect of over 50% in size
Summary of the method: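 HSE-bla HeLa; 1500 cells/well; overnight 37 C, 5% CO2; compound 5 h 37 C; LiveBLAzer B/G substrate 2.5 h RT; CellTiter-Glo 30 min RT; luminescence.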

[10] = qHTS assay for small molecule activators of the heat shock response signaling pathway (AID 743210; active = well fitted activation curve with a large enough effect in the signal ratio in the repeat runs, with a control signal flat, not every such curve was filed as active; the % refers to the signal ratio;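 also: HeLa cells with beta-lactamase reporter driven by heat shock elements; series mostly up to about 63 µM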)
Summary of the method: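 Fluorescence from a cleaved B/G FRET substrate (2.5 h, room temp) reports HSE-driven beta-lactamase in HeLa cells treated 5 h at 37 C with DMSO-dissolved compounds.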

[11] = qHTS assay to identify small molecule agonists of the peroxisome proliferator-activated receptor delta (PPARd) signaling pathway - cell viability counter screen (AID 743211); also: nearly all actives have a fitted effect of over 55% in size
Summary of the method: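 Viability of GeneBLAzer PPARd UAS-bla HEK293H cells was assessed after 17 h compound incubation at 37C, using CellTiter-Glo reagent added after the reporter read and luminescence recorded 30 min later.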

[12] = qHTS assay to identify small molecule antagonists of the peroxisome proliferator-activated receptor delta (PPARd) signaling pathway - cell viability counter screen (AID 743213); also: nearly all actives have a fitted effect of over 50% in size
Summary of the method: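 Viability counter-screen, qHTS format: PPARd-bla HEK293H, L165041 300 nM final, 17 h compound exposure at 37 C, CellTiter-Glo luminescence after 30 min RT.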

[13] = qHTS assay to identify small molecule agonists of the farnesoid-X-receptor (FXR) signaling pathway - cell viability counter screen (AID 743218); also: nearly all actives have a fitted effect of over 45% in size
Summary of the method: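 Luminescence from CellTiter-Glo, read after 30 min at RT, reports viability of GeneBLAzer FXR-UAS-bla HEK 293T cells treated 16 h with compounds in the wells used for the beta-lactamase reporter.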

[14] = qHTS assay to identify small molecule antagonists of the farnesoid-X-receptor (FXR) signaling pathway - cell viability counter screen (AID 743221; active = well fitted cell-killing curve with a large enough effect in the repeat runs, not every such curve was filed as active; also: nearly all actives have a fitted effect of over 50% in size)
Summary of the method: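 Quantitative HTS of the Tox21 10K library run in parallel with the beta-lactamase reporter read. HEK 293T cells carrying a UAS-driven bla reporter got compound and 50 uM CDCA (final) for 16 h; ATP-based luminescence followed.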

[15] = molecular target: Peroxisome proliferator-activated receptor delta (Homo sapiens) (UniProt Q03181); experiment: qHTS assay to identify small molecule agonists of the peroxisome proliferator-activated receptor delta (PPARd) signaling pathway (AID 743212; calls by dose curve)
Chain of Peroxisome proliferator-activated receptor delta (Homo sapiens) (Q03181 whole entry, looked up): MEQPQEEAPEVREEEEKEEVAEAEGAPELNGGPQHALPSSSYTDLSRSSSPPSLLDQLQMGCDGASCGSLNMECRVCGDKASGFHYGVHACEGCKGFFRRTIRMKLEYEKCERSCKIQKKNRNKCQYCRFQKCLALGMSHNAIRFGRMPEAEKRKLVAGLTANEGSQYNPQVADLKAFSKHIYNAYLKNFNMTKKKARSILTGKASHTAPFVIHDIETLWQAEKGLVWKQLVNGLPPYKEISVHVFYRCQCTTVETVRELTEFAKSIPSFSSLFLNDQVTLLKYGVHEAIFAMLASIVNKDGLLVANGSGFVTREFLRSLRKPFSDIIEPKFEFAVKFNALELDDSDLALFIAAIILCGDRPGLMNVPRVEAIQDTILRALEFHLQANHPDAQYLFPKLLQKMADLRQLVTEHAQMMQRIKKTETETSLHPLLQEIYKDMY
Summary of the method: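 Steps: seed PPARd-bla HEK293H cells; incubate 5 h, 37 C, 5% CO2; add compounds in DMSO; incubate, 37 C; add LiveBLAzer B/G FRET substrate; hold 2 h at room temperature; measure fluorescence.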

[16] = molecular target: Peroxisome proliferator-activated receptor delta (Homo sapiens) (UniProt Q03181); experiment: qHTS assay to identify small molecule antagonists of the peroxisome proliferator-activated receptor delta (PPARd) signaling pathway (AID 743215; active = well fitted inhibition curve with a large enough effect in the signal ratio in the repeat runs, not every such curve was filed as active; the % refers to the signal ratio;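 also: cells stimulated with agonist L165041 at 300 nM final during compound exposure; series mostly up to about 62 µM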)
Summary of the method: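 HEK293H GeneBLAzer PPARd UAS-bla reporter cells; cpd + L165041 300 nM final, 17 h 37 C; LiveBLAzer B/G FRET substrate 2 h RT; fluorescence intensity read-out. Antagonist mode.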

[17] = molecular target: Vitamin D3 receptor (Homo sapiens) (UniProt P11473); experiment: qHTS assay to identify small molecule agonists of the vitamin D receptor (VDR) signaling pathway (AID 743222; calls by dose curve)
Chain of Vitamin D3 receptor (Homo sapiens) (P11473 whole entry, looked up): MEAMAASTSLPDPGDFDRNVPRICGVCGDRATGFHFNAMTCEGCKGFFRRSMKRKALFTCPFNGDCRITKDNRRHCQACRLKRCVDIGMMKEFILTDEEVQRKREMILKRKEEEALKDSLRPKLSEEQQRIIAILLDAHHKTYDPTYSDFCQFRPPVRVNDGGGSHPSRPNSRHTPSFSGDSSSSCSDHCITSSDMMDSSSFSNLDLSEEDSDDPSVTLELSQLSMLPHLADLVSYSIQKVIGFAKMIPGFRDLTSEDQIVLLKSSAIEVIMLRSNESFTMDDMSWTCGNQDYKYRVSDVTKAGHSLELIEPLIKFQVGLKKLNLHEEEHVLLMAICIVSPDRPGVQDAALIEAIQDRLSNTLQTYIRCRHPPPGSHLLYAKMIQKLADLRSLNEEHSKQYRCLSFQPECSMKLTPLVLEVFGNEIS
Summary of the method: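 Beta-lactamase reporter readout (LiveBLAzer B/G FRET, 2 h RT) in VDR-bla cells after 16 h compound treatment at 37C, 5% CO2; cells pre-incubated 4 h before pin transfer of DMSO solutions.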

[18] = molecular target: Vitamin D3 receptor (Homo sapiens) (UniProt P11473); experiment: qHTS assay to identify small molecule antagonists of the vitamin D receptor (VDR) signaling pathway (AID 743223; active = well fitted inhibition curve with a large enough effect in the signal ratio in the repeat runs, not every such curve was filed as active; the % refers to the signal ratio)
Summary of the method: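 Fluorescence from LiveBLAzer B/G FRET substrate, read after 2 h at room temperature, reflects beta-lactamase reporter activity in VDR-bla cells treated 16 h at 37C with compounds and agonist 1alpha,25-dihydroxyvitamin D3 (3 nM final).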

[19] = molecular target: Bile acid receptor (Homo sapiens) (UniProt Q96RI1); experiment: qHTS assay to identify small molecule antagonists of the farnesoid-X-receptor (FXR) signaling pathway (AID 743217; active = well fitted inhibition curve with a large enough effect in the signal ratio in the repeat runs, not every such curve was filed as active; the % refers to the signal ratio)
Chain of Bile acid receptor (Homo sapiens) (Q96RI1 whole entry, looked up): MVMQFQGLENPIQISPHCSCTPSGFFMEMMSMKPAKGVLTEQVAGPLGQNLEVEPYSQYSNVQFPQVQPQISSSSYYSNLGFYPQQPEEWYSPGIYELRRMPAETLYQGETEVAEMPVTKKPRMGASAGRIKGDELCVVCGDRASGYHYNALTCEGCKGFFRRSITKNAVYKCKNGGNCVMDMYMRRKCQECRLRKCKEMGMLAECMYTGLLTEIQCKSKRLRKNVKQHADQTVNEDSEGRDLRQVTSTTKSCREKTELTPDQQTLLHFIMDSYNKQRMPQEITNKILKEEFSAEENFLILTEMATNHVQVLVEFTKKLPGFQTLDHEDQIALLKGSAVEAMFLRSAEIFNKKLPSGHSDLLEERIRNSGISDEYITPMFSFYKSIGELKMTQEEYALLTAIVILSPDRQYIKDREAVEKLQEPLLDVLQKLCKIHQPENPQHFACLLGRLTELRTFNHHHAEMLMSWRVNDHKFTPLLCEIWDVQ
Summary of the method: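 Read-out: beta-lactamase FRET fluorescence (LiveBLAzer B/G substrate, 2 h, room temperature) in GeneBLAzer FXR-UAS-bla HEK 293T cells. Compounds were co-dosed with 50 uM chenodeoxycholic acid (final) and incubated 16 h at 37 °C.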

[20] = molecular target: Bile acid receptor (Homo sapiens) (UniProt Q96RI1); experiment: qHTS assay to identify small molecule agonists of the farnesoid-X-receptor (FXR) signaling pathway (AID 743220; active = well fitted activation curve with a large enough effect in the signal ratio in the repeat runs, not every such curve was filed as active; the % refers to the signal ratio)
Summary of the method: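 FXR-UAS-bla HEK 293T cells carrying a UAS-driven beta-lactamase reporter were plated for 5 h at 37C/5% CO2, then exposed to DMSO-dissolved Tox21 10K compounds for 16 h at 37C. A LiveBLAzer B/G FRET substrate was loaded for 2 h at room temperature before fluorescence reading.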

| Compound | Potency [1] | Potency [2] | Potency [3] | Potency [4] | outcome [5] | outcome [6] | Potency [7] | outcome [8] | Potency [9] | outcome [10] | outcome [11] | outcome [12] | outcome [13] | outcome [14] | outcome [15] | outcome [16] | outcome [17] | outcome [18] | outcome [19] | outcome [20] |
| --- | --- | --- | --- | --- | --- | --- | --- | --- | --- | --- | --- | --- | --- | --- | --- | --- | --- | --- | --- | --- |
| C/C=C(\C)C(C)=O | inactive | inactive | inactive | inactive | inactive | inactive | inactive | inactive | inactive | inactive | inactive | inactive | inactive | inactive | – | – | – | – | – | – |
| CCCCSCCCC | inactive | inactive | inactive | inactive | inactive | inactive | inactive | inactive | inactive | inactive | inactive | inactive | inactive | inactive | inactive | inactive | – | – | – | – |
| CCCC(CC)c1ccccc1 (stereo not given) | inactive | inactive | inactive | inactive | inactive | inactive | inactive | inactive | inactive | inactive | inactive | inactive | inactive | inactive | – | – | inactive | inactive | – | – |
| O/N=C/C=N/O | inactive | inactive | inactive | inactive | inactive | inactive | inactive | inactive | inactive | inactive | inactive | inactive | inactive | inactive | inactive | inactive | inactive | inactive | – | – |
| Nc1nnnn1-c1ccccc1 | inactive | inactive | inactive | inactive | inactive | inactive | inactive | inactive | inactive | inactive | inactive | inactive | inactive | inactive | inactive | inactive | inactive | inactive | inactive | – |
| CC(C)(C)NC[C@H](O)COc1cccc2c1CCCC2=O | inactive | inactive | inactive | inactive | inactive | inactive | inactive | inactive | inactive | inactive | inactive | inactive | inactive | inactive | – | – | inactive | inactive | – | – |
| C=C(C)c1cccc(C(C)(C)N=C=O)c1 | inactive | inactive | inactive | inactive | inactive | inactive | inactive | inactive | inactive | inactive | inactive | inactive | inactive | inactive | – | – | inactive | inactive | – | – |
| N#Cc1cscn1 | inactive | inactive | inactive | 54.9 µM (active) | inactive | inactive | inactive | inactive | inactive | inactive | inactive | inactive | inactive | inactive | – | – | – | – | inactive | – |
| CNCCS(=O)(=O)O | inactive | inactive | inactive | inactive | inactive | inactive | inactive | inactive | inactive | inactive | inactive | inactive | – | inactive | – | inactive | inactive | – | – | – |
| CCC(C)C(C)=O (stereo not given) | inactive | inactive | inactive | inactive | inactive | inactive | inactive | inactive | inactive | inactive | inactive | inactive | inactive | inactive | – | – | inactive | inactive | – | – |
| CCNC(=O)NCc1cccc(Cl)c1 | inactive | inactive | inactive | inactive | inactive | inactive | inactive | inactive | inactive | inactive | inactive | inactive | inactive | inactive | inactive | inactive | inactive | inactive | inactive | – |
| C=CCCCCCCCC | inactive | inactive | inactive | inactive | inactive | inactive | inactive | inactive | inactive | inactive | inactive | inactive | inactive | inactive | inactive | inactive | inactive | – | – | – |
| CC(S)C(C)S (stereo not given) | inactive | inactive | inactive | inactive | inactive | inactive | inactive | inactive | inactive | inactive | inactive | inactive | inactive | inactive | inactive | – | inactive | – | inactive | inactive |
| CCCCCCCCCCCCCCC(=O)NC(CO)CCCCCCCCCCCCCC (stereo not given) | inactive | inactive | inactive | inactive | inactive | inactive | inactive | inactive | inactive | inactive | inactive | – | inactive | inactive | inactive | – | inactive | inactive | inactive | – |
| NCc1ccc(S(N)(=O)=O)cc1 | inactive | inactive | inactive | inactive | inactive | inactive | inactive | inactive | inactive | inactive | inactive | inactive | inactive | inactive | inactive | – | inactive | inactive | inactive | – |
| OCCN1CCOCC1 | inactive | inactive | inactive | inactive | inactive | inactive | inactive | inactive | inactive | inactive | inactive | inactive | – | inactive | inactive | inactive | – | – | – | – |
